Records with an inconclusive call do not appear. Calls come from the whole dose curve; as a rule, active = well fitted curve in either direction with a large enough effect (not every such curve was filed as active); inconclusive = small, poorly fitted or top-dose-only effect, or another doubt; inactive = flat fitted curve, though single readings scatter.
Test: AP1 Signaling Pathway (AID 357);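 note: ME-180 reporter cells stimulated with EGF at its EC50 level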
Conditions: ME-180 (cervical carcinoma) AP-1-bla reporter, EGF-induced, beta-lactamase ratio, 5 h; at 7.69 µM (top of the series) unless noted
From the text: NCGC Assay Overview: Activator protein-1 (AP-1), a transcription factor, plays an important role in tumor genesis by regulating genes involved in cell proliferation, differentiation, apoptosis, and angiogenesis. AP-1 activity is induced by a complex network of signaling pathways that involves extracellular signals, such as growth factors. The AP-1 protein complex formed from c-Fos and c-Jun binding to the AP-1 response element results in transcriptional activation of genes containing such elements within their promoter. Low molecular weight molecules have been discovered and developed to modulate various components of these signaling pathways, for example, MAP kinase inhibitors. However, many points of pathway modulation remain untested due to the lack of chemical probes making this signaling locus of general interest. Using a beta-lactamase reporter-gene under control of the AP-1 response element, a cell-based assay [CellSensor(TM) AP-1-bla ME-180 developed by Invitrogen Corp.] was used to measure EGF-induced signaling. Library compounds were measured for their ability to modulate positively or negatively the action of EC50 EGF on reporter gene activity. Compounds were screened in a titration series in 1536-well format. Positive and negative modulators were identified based on the AC50 values derived from the screening data.
NCGC Assay Protocol Summary: 2500 cells/5uL in Opti-MEM medium containing 0.5% dialyzed FBS, 0.1 mM NEAA, 1 mM sodium pyruvate and 10 mM HEPES was dispensed into 1536-well plates and cells were cultured at 37 degrees Celsius overnight. […] After centrifugation at 1000 rpm for 2 seconds the plates were incubated at 37 degrees Celsius for 5 hours. 1 uL of CCF4-dye mixture was added to each well. After incubated at room temperature for 2.5 hours the plates were measured on an EnVision plate reader at Excitation 405nm, Emission1=460nm and Emission 2=530nm. The %Activity was determined from the ratio of 460nm/530nm.
% is set by controls: 0 for no effect and ±100 for the full control effect.

Activity change, negative = inhibition, inactive:
CC(C)[C@@H](C)/C=C\[C@@H](C)[C@@H]1CC[C@H]2C3=CC=C4C[C@@H](O)CC[C@]4(C)[C@H]3CC[C@]21C -3.49%
O=C1CCC(c2ccccc2)=NN1c1nc2ccccc2s1 -11.1%
NC(=O)N/N=C1\CC[C@H](O)C[C@@H]1CC(=O)O 11.5%
N[C@@](CCc1ccccc1)(C(=O)O)c1ccccc1 4.96%
COc1cc2c3cc1Oc1c(OC)c(OC)cc4c1[C@@H](Cc1ccc(O)c(c1)Oc1ccc(cc1)C[C@@H]3N(C)CC2)CN(C)C4 -11.4%
COc1c2c(nc3ccccc13)O[C@@H]([C@@](C)(O)CO)C2 -14.5% [at 38 µM]
NC(=O)C[C@H](N)C(N)=O -1.63%
CN(C)c1ccc(C(c2ccc(N(C)C)cc2)c2ccc([N+](=O)[O-])cc2)cc1 5.91%
CC(C)[C@@H]1NC(=O)[C@H](CCCCN)NC(=O)[C@H](Cc2c[nH]c3ccccc23)NC(=O)[C@H](Cc2ccc(O)cc2)NC(=O)[C@H](C)N(C)C(=O)[C@H](Cc2ccccc2)NC1=O 15.3% [at 38 µM]
O=S(=O)(NCCNC/C=C\c1ccc(Br)cc1)c1cccc2cnccc12 2.61% [at 38 µM]
O=C(O)CCC/C=C\C[C@H]1[C@@H](/C=C\[C@@H](O)C2Cc3ccccc3C2)[C@H](F)C[C@H]1O -14.7% [at 38 µM]
Nc1ncnc2c1nc(Br)n2[C@@H]1O[C@H]2COP(=O)(O)O[C@@H]2[C@H]1O -7.65% [at 38 µM]
C[C@@H](CCC(=O)O)C(=O)O 3.57%
CN1[C@@H]2CC[C@H]1CC(NC(=O)c1nn(C)c3ccccc13)C2 (stereo not given in full) -1.02% [at 38 µM]
CN(C)c1ccc(N=Nc2cccc3ccoc23)cc1 1.15%
CCCCC/C=C\C[C@H](O)/C=C\c1cccc(C[C@H](O)CCCCO)n1 -11.3% [at 38 µM]
CC(C)/C(=N/[N+](C)(C)C)c1ccccc1 3.83%
CC[C@@H](Nc1ncnc2nc[nH]c12)C(=O)O -11.2%
C[C@@H](SCc1ccccc1)C(=O)O -4.75%
COc1ccc(Oc2ncc3nc(C)c(=O)n(Cc4ccc(F)cc4)c3n2)cc1 -26.5%
Oc1ccc2ccccc2c1CN(Cc1c(O)ccc2ccccc12)C1CCCCC1 3.63%
N[C@@H](CNO)C(=O)O 7.51%
Nc1nc(Cl)nc2c1ncn2[C@@H]1O[C@@H](CO)[C@@H](O)[C@H]1O -7.62% [at 38 µM]
O=C(O)c1ccccc1/C=N\N=C1c2ccccc2-c2ccccc21 20.6%
CC1(C)O[C@H]2[C@@H](c3[nH]nc4c(=O)[nH]c(=O)[nH]c34)OC[C@H]2O1 8.08%
CC(C)CCNc1ncnc2[nH]ncc12 6.28%
Cc1[nH]c2c(C)ccc(C)c2c1CC(=O)O -6.88%
O=C(O)c1cc(-c2ccc(-c3ccccc3)cc2)nc2cc3ccccc3cc12 -7.09%
CC(=O)Nc1nc(NC(C)=O)c2[nH]c(CO)nc2n1 9.97%
CC1=C(C(=O)O)N2C(=O)[C@@H](NC(=O)[C@@H](N)C3=CCC=CC3)[C@@H]2SC1 0.806% [at 38 µM]
CC(C)Cn1cnc2c(SCc3ccc(Cl)cc3Cl)nc(N)nc21 -27.8%
Cc1ccc2nc(-c3ccc(NC(=O)c4ccc(N)cc4)c(S(=O)(=O)O)c3)sc2c1 -3.73%
NC(=S)SCCC(=O)O 11.1%
O=CN[C@@H](Cc1cnc[nH]1)C(=O)O 4.13%
OCCCNc1ncnc2[nH]ncc12 7.33%
COc1ncc2nc(C)c(=O)n(C)c2n1 -15%
NC(=O)[C@@H]1CCCNC1 9.79%
CC1(C)O[C@@H]2O[C@H]([C@@H]3COC(C)(C)O3)[C@H](N)[C@H]2O1 5.74%
NCCNCC1CCNCC1 2.94%
S=c1nc(-c2nc(=S)[nH]c3c2CCCCCCCCCC3)c2c([nH]1)CCCCCCCCCC2 -8.81%
